Compound activity (PubChem BioAssay)
Only some compounds are listed: those with a hit (about 2.7% of all), similar ones and a draw of the others.
ALOX12 inh: ALOX12 (human) lipoxygenase inhibition | purified 12hLO, xylenol orange hydroperoxide absorbance | AID 1671190 | P18054 | Potency, µM (highest dose often 108 µM), usual class: inhibitors | hit rate 1.1% among 580,000
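Purified human 12hLO (150 nM final) in 25 mM Hepes, 0.01% Triton X-100, pH 7.0 was preincubated 15 min at room temperature with compound. Then 40 uM arachidonic acid was added, 30 min. Hydroperoxide was read by Fe-XO absorbance ratio 573/405 nm.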
ERG Ets-DNA blk: ERG Ets/DNA interaction inhibition. P11308. Potency, µM (highest dose often 76.9 µM), hits mostly inhibitors. hit rate 0.028% among 370,000. fluorescence polarization, His-ERG Ets domain / labelled DNA. AID 624246; active = well fitted inhibition curve with a large enough effect in the polarisation, with a control signal flat; inconclusive = small, poorly fitted or top-dose-only effect, or effect the other way, or a change in a side signal; inactive = no such curve, though single readings can be large or run the other way; the % refers to the polarisation;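 note: polarization taken with two DNA probes labelled with fluorescein and Texas red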
Target sequence (P11308 whole entry, looked up, the tested form may be a part): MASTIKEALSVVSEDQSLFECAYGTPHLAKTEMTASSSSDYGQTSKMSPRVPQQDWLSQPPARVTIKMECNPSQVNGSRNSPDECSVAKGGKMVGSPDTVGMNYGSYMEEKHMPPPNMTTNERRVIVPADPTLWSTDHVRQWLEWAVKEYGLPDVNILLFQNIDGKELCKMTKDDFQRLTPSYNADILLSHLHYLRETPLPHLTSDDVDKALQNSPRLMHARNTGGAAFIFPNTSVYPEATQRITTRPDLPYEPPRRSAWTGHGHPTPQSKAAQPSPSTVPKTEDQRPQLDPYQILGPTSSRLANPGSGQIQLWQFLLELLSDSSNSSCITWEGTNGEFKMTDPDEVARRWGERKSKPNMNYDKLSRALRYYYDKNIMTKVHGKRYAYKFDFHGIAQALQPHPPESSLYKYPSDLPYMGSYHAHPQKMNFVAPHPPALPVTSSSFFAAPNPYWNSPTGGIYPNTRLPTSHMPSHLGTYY
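His-tagged ERG Ets domain (1 uM in the protein solution; 300mM KCl, 50mM Tris-HCl, 1mM EDTA, 1mM DTT, pH 7.5) received compound, then a probe mix of 5 nM fluorescein-DNA and 100nM Texas-615-DNA. Fluorescence polarization was read for both dyes.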
Nrf2 block: Nrf2 pathway inhibition | Potency, µM (titrated, usually from 46 µM), actives largely listed as inhibitors | A549 ARE-Fluc reporter, luciferase luminescence, 18-24 h | hit rate 2.1% among 360,000; note: nearly all actives have a fitted effect of over 60% in size
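Concentration-response testing used A549 ARE_Fluc cells at 5000 cells/well. Following an 18-24 h compound incubation, viability was read by fluorescence (Ex 405/Em 525) and luciferase output by luminescence.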
LDHA inh: LDHA (human) enzyme inhibition. P00338. purified LDHA, NADH/diaphorase-resazurin fluorescence; active compounds read low. activity change, % (values are at about 110 or 230 µM). hit rate 0.15% among 480,000. AID 1347041; in the data active = activity change below about -30%; inconclusive = mostly about -25% to -30%
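Remaining NADH was detected by diaphorase (0.133 mg/mL) converting 37 µM resazurin to fluorescent resorufin, read at 0 and 20 minutes. The preceding 5-minute room-temperature reaction used 2 nM LDHA, 0.2 mM sodium pyruvate and 0.06 mM NADH at pH 7.4.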
Nrf2 ARE act: activates Nrf2 signaling | AREc32 ARE-luciferase reporter (MCF7-derived line), luminescence, 24 h | Potency, µM (series often up to 46.1 µM), actives largely listed as activators | hit rate 0.31% among 410,000 | AID 624171; note: nearly all actives have a fitted effect of over 65% in size
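ARE-driven firefly luciferase activity in AREc32 cells measured after a 24 hr compound exposure at 37 deg C, using Steady-Glo reagent and a 30 min room-temperature hold.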
A549 tox-1: kills or reduces viability of A549 cells in Nrf2 counter-screen | AID 504648 | hit rate 0.16% among 390,000 | A549 ARE-Fluc cells, CellTiter-Fluor viability, 18-24 h | Potency, µM (doses to about 46 µM), actives largely listed as inhibitors
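A549 ARE-Fluc cells in 5% FBS OPTI-MEM, 5000 cells/well, rested 2 h then exposed to compounds in concentration-response for 18-24 h at 37 °C. Viability by CellTiter-Fluor fluorescence (Ex 405/Em 525) after 30 min; luciferase luminescence (BugLite, 15 min, RT) read afterwards.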
FLuc enzyme inh: firefly luciferase inhibition, Nrf2 hit validation. shares compounds with Nrf2 block. purified firefly luciferase, luminescence inhibition. Potency, µM (doses to about 57.5 µM), usual class: inhibitors. hit rate 4% among 1,400. AID 720522; note: nearly all actives have a fitted effect of over 65% in size
A549 tox-2: toxic to A549 ARE-Fluc cells in Nrf2 counterscreen. AID 720523. A549 ARE-Fluc cells, cytotoxicity counterscreen. shares compounds with Nrf2 block. Potency, µM (top dose mostly 46.1 µM), actives largely listed as inhibitors. hit rate 2% among 1,400;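 note: cells exposed to compounds for 18 to 24 hours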
Nrf2 ARE inh: reduces Nrf2 ARE reporter signal in A549 cells; AID 720524; hit rate 74% among 1,400; shares compounds with Nrf2 block; Potency, µM (titrated, usually from 46.1 µM), actives largely listed as inhibitors; A549 ARE-firefly luciferase reporter, luminescence; note: nearly all actives have a fitted effect of over 65% in size
Hits are given with their value; [ ] = remark or other dose. Unless noted, calls come from the whole dose curve; as a rule, active = well fitted curve in the direction sought with a large enough effect; inconclusive = small, poorly fitted or top-dose-only effect, or another doubt; inactive = no such curve, though single readings can be large; an effect the other way counts as inactive or inconclusive.

What do the screens show for `COc1cc(Br)c(CC(=O)Oc2c(C)cccc2C)cc1OC`?
ALOX12 inh: inconclusive; LDHA inh: inactive

What do the screens show for `O=C(CSc1c2c(nc3ccc(Cl)cc13)CCCC2)N1CCN(c2ccc(Cl)cc2)CC1`?
ALOX12 inh: inactive; ERG Ets-DNA blk: inactive; Nrf2 block: 2.9µM; LDHA inh: inactive; Nrf2 ARE act: inactive; A549 tox-1: inconclusive; FLuc enzyme inh: inactive; A549 tox-2: inconclusive; Nrf2 ARE inh: 21µM

What do the screens show for `COc1ccccc1-n1c(-c2ccccc2)c[n+]2c1CCc1ccccc1-2`?
ALOX12 inh: inactive; ERG Ets-DNA blk: inactive; Nrf2 block: 3.7µM; LDHA inh: inactive; Nrf2 ARE act: inactive; A549 tox-1: inconclusive; FLuc enzyme inh: inactive; A549 tox-2: inactive; Nrf2 ARE inh: 8.2µM

How did N=c1ccn(Cc2cccc(F)c2)cc1 do in these assays?
ALOX12 inh: inactive; ERG Ets-DNA blk: inactive; Nrf2 block: 2.1µM; LDHA inh: inactive; Nrf2 ARE act: inactive; A549 tox-1: inconclusive; FLuc enzyme inh: inactive; A549 tox-2: inactive; Nrf2 ARE inh: 5.8µM

How did O=c1oc2ccccc2cc1-c1csc(Cc2nc(-c3ccc(Br)cc3)cs2)n1 do in these assays?
ALOX12 inh: inactive; ERG Ets-DNA blk: inactive; Nrf2 block: 2.91µM; LDHA inh: inactive; Nrf2 ARE act: inactive; A549 tox-1: inactive; FLuc enzyme inh: inactive; A549 tox-2: inactive

Results for C=CCn1c(O)c(N=NC(=S)Nc2ccccc2F)c2cc(S(=O)(=O)N3CCOCC3)ccc21 ?
ALOX12 inh: inactive; ERG Ets-DNA blk: inactive; Nrf2 block: 5.8µM; LDHA inh: inactive; Nrf2 ARE act: inactive; A549 tox-1: inconclusive; FLuc enzyme inh: inactive; A549 tox-2: inactive

Results for O=C(NCCCn1ccnc1)c1ccc(N2CCCCCC2)c([N+](=O)[O-])c1 ?
ALOX12 inh: inactive; ERG Ets-DNA blk: inactive; Nrf2 block: 2.9µM; LDHA inh: inactive; Nrf2 ARE act: inactive; A549 tox-1: inactive; FLuc enzyme inh: inactive; A549 tox-2: inactive; Nrf2 ARE inh: inactive

What do the screens show for `CCOC(=O)c1ccc(N2CCN(CC)CC2)c(NC(=O)CSc2ccc(Cl)cc2)c1`?
ALOX12 inh: inconclusive; LDHA inh: inactive

How did CCNC(=S)Nc1ccc(Cl)cc1 do in these assays?
ALOX12 inh: inactive; ERG Ets-DNA blk: inactive; Nrf2 block: inactive; LDHA inh: inactive; Nrf2 ARE act: inactive; A549 tox-1: inactive

What do the screens show for `Cc1c(CCC(=O)O)c(=O)oc2cc3occ(-c4ccc(F)cc4)c3cc12`?
ALOX12 inh: inactive; ERG Ets-DNA blk: inactive; Nrf2 block: inactive; LDHA inh: inactive; Nrf2 ARE act: inactive; A549 tox-1: inactive

Results for Cc1ccc(N2Cc3c(NCCc4ccc(F)cc4)ncnc3N(C)CC2=O)cc1 ?
ALOX12 inh: inactive

What do the screens show for `Cc1c(/C=C/c2ccnc3ccccc23)ccc(N(C)C)c1C`?
LDHA inh: inactive; FLuc enzyme inh: inactive; A549 tox-2: inactive; Nrf2 ARE inh: inconclusive

How did COc1cc(OC)c(/C=C/c2ccc3ccccc3n2)c(OC)c1 do in these assays?
FLuc enzyme inh: inactive; A549 tox-2: inconclusive; Nrf2 ARE inh: 6.5µM

What do the screens show for `O=C(O)c1cnc(/C=C/c2csc(-c3ccccn3)n2)s1`?
ALOX12 inh: inactive; LDHA inh: inactive

Results for Cc1cc(=O)oc2cc(OCC(=O)NC(C)C34CC5CC(CC(C5)C3)C4)ccc12 (configuration not stated) ?
ALOX12 inh: inconclusive; LDHA inh: inactive

Results for CC(Oc1ccc(Cl)cc1Cl)C(=O)Nc1ccc2oc(-c3ccncc3)nc2c1 (configuration not stated) ?
ALOX12 inh: inactive; ERG Ets-DNA blk: inactive; Nrf2 block: 4.6µM; LDHA inh: inactive; Nrf2 ARE act: inactive; A549 tox-1: inconclusive; FLuc enzyme inh: inactive; A549 tox-2: inactive; Nrf2 ARE inh: 8.2µM

What do the screens show for `Cc1ccc(Nc2nc(-c3cccnc3)nc3ccccc23)cc1C`?
ALOX12 inh: inconclusive; LDHA inh: inactive

What do the screens show for `CCOC(=O)N1CCC(NC(=O)c2ccc(CO)c(C(=O)NC3CCN(C(=O)OCC)CC3)c2)CC1`?
ALOX12 inh: inactive; ERG Ets-DNA blk: inconclusive; Nrf2 block: inactive; LDHA inh: inactive; Nrf2 ARE act: inactive; A549 tox-1: inactive

What do the screens show for `O=S(=O)(Nc1ccc2c3c(cccc13)CC2)c1ccc(F)cc1`?
ALOX12 inh: inactive; ERG Ets-DNA blk: inactive; LDHA inh: inactive; Nrf2 ARE act: inactive; A549 tox-1: inactive

How did CC(=O)Nc1ccc(Oc2ccccc2)cc1 do in these assays?
ALOX12 inh: inactive; ERG Ets-DNA blk: inactive; Nrf2 block: inactive; LDHA inh: inactive; Nrf2 ARE act: inactive; A549 tox-1: inactive

Results for O=C(Nc1cccc(S(=O)(=O)Nc2ccc(Cl)cc2)c1)c1ccccn1 ?
ALOX12 inh: inconclusive; ERG Ets-DNA blk: inactive; Nrf2 block: 8.2µM; LDHA inh: inconclusive; Nrf2 ARE act: inactive; A549 tox-1: inconclusive; FLuc enzyme inh: inactive; A549 tox-2: inactive

What do the screens show for `Cc1ccccc1C(=O)N1CCc2cc(-c3nc(NC(=O)Cc4ccc5c(c4)OCO5)sc3C)ccc21`?
ERG Ets-DNA blk: inactive; Nrf2 block: 4.61µM; LDHA inh: inactive; Nrf2 ARE act: inactive; A549 tox-1: inactive; FLuc enzyme inh: inactive; A549 tox-2: inactive; Nrf2 ARE inh: 5.8µM

What do the screens show for `CCN(CC(=O)NC(C)C)C(=O)CSc1nc2ccccc2o1`?
ALOX12 inh: inactive; LDHA inh: inactive
